# HT1080-NT tox = kills 2HG-producing HT-1080-NT fibrosarcoma cells; HT-1080-NT fibrosarcoma viability, CellTiter-Glo ATP luminescence, 48 h; 360,000 tested, 1.6% active; Potency, µM (doses to about 46.1 µM), inactives show at the highest dose activity, negative = less viability, usual class: cytotoxic;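 note: NT is the 2HG producing partner of a matched IDH1 knockdown line; potency is the fitted concentration of half-maximal effect; 0% = DMSO-treated cells and -100% = media-only wells without cells; nearly all actives have a fitted effect of over 55% in size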
#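 Viability of the 2HG-overproducing fibrosarcoma line after 48 hours of compound exposure at 37 degrees C was determined by luminescence with CellTiter-Glo, and concentration-effect curves were then fitted and categorized.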
# IL1B secr inh = inhibitors of inflammasome signaling (IL-1 beta secretion) | THP-1 LPS/ATP IL-1B secretion, AlphaLISA, 16 h; active compounds read low | activity change, % at 57.5 µM | 360,000 tested, 4.7% active; in the data active = activity change below about -50%; inconclusive = mostly about -30% to -49%; note: % is set by controls: 0 for no effect and ±100 for the full control effect
#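 THP-1 cells pretreated 1 hr with compounds (up to 57.5 uM final), then stimulated with LPS (250 ng/mL final) plus ATP (1.25 mM final); secreted IL-1B measured by AlphaLISA after 16 hr, decreased signal indicating inhibition.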
# HT1080 IDH1KD tx = kills HT-1080 cells with IDH1 knockdown; AID 686971; HT-1080 IDH1 knockdown viability, ATP luminescence, 48 h; 360,000 tested, 2% active; Potency, µM (series often up to 46.1 µM), for the others: at the top dose activity, negative = toxicity, hits mostly cytotoxic;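 note: potency is the fitted concentration of half-maximal effect; 0% = DMSO wells and -100% = cell-free medium wells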
#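 Cytotoxicity counter-line: IDH1KD HT-1080, 48 h, CellTiter-Glo. Curves classed by r2, magnitude and activity.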
# TGFb SMAD3 inh = inhibitors of TGF-b signaling | HepG2 CAGA-GFP TGF-b/SMAD3 reporter, GFP fluorescence, 18 h; TGF-beta stimulated, 500 pg/mL final | Potency, µM (series often up to 46.1 µM), without a hit: at the top dose activity, negative = inhibition, usual class: inhibitors | 410,000 tested, 1.2% active | AID 588855; note: potency is the fitted concentration of half-maximal effect; % is set by controls: 0 for no effect and ±100 for the full control effect; nearly all actives have a fitted effect of over 65% in size
#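 Read-out: total well GFP (ex488/em500-530) summed from mean per-cell fluorescence. Cells: HEPG2 CAGA-GFP, 1% FBS DMEM, 18 h at 37 degrees C with 500 pg/mL final TGF-beta. Unstimulated wells served as the full-inhibition control; stimulated DMSO wells = 0%.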
# Giardia kill = Giardia lamblia killing; Giardia lamblia trophozoite viability; activity change, % at 7.66 µM, hits read low; 340,000 tested, 0.15% active; AID 540267; in the data active = activity change below about -80%; inconclusive = between about -30% and that limit;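 note: parasites exposed to compound for two days anaerobically before the ATP read; % is set by controls: 0 for no effect and ±100 for the full control effect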
#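 ATP-content bioluminescence gauges trophozoite survival. Cells (100/well) receive compound and incubate anaerobically for 48 hrs at 37 deg C; detection reagent follows for 15-30 min at room temperature.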
# HepG2 viability = counter-screen for TGF-b inhibitors: cytotoxicity in HepG2 cells; HepG2 CAGA-GFP viability, ATP luminescence, 18 h; Potency, µM (top dose mostly 46.1 µM), inactives show at the top dose activity change, negative = cytotoxicity, most hits filed as cytotoxic; 410,000 tested, 0.76% active; note: potency is the fitted concentration of half-maximal effect
#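 HepG2 CAGA-GFP cells (1000/well, DMEM with 1% FBS) received compound, then TGF-beta at 500 pg/mL final, and were incubated 18 hours at 37 degrees C. Viability was read by CellTiter-Glo luminescence. Media-only wells were set as complete cell-killing and DMSO as no toxicity.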
# * = called active by the depositor; ? = inconclusive; nt = no result shown. Most compounds without a hit are left out; they make up all but 6.5% or so of the library. Unless noted, calls come from the whole dose curve; as a rule, active = well fitted curve in the direction sought with a large enough effect; inconclusive = small, poorly fitted or top-dose-only effect, or another doubt; inactive = no such curve, though single readings can be large; an effect the other way counts as inactive or inconclusive.
SMILES,HT1080-NT tox,IL1B secr inh,HT1080 IDH1KD tx,TGFb SMAD3 inh,Giardia kill,HepG2 viability
COc1ccc(NC(=O)Nc2nnc(C(C)(C)C)s2)cc1,5%,-26,2%,4%,-12,103%
O=C(CCC1CCCCC1)Nc1ccc(C(=O)c2ccncc2)cc1,-4%,-92*,0%,-4%,-24,4%
COc1ccc(OC)c(C2Nc3c(Cl)ccc(C(=O)O)c3C3C=CCC32)c1 (configuration not stated),?,-57*,?,3%,65,3%
Cc1cc(C)c(C#N)c(N2CCN(c3ccccc3F)CC2)n1,1%,42,1%,-2%,8,-55%
O=C(OCCN1C(=O)c2cccc3c(N4CCOCC4)ccc(c23)C1=O)c1cccc(Cl)c1,15µM*,-4,9.2µM*,25%,-2,8%
O=C(NC1CCN(Cc2ccccc2)CC1)c1ccccc1OCc1ccccc1Cl,-29%,-88*,?,?,3,-16%
CCN(CC)CCCOc1ccc(Cl)c(Cl)c1,-2%,-73*,-20%,4%,-5,-17%
Cc1ccc(C2=NCCn3nc4cc(C(F)(F)F)ccc4c32)cc1,6%,5,0%,6%,7,1%
c1ccc2c(C[C@@H]3CNCCN3CC3CCCCC3)cccc2c1,-18%,-58*,-10%,?,2,-85%
C=CC[n+]1ccnc2ccccc21,nt,nt,nt,?,nt,1%
CN1C[C@@H]2[C@@H]3C(=O)N(Cc4ccccc4)C(=O)[C@@H]3[C@](C)(C1=O)N2C(=O)c1ccc(C(C)(C)C)cc1,0%,0,7%,-35%,-2,-13%
COc1ccc(/C=N/NC(=O)CCC(=O)Nc2ccc(F)cc2)c(OC)c1,-1%,-16,2%,-12%,-10,-7%
O=C1C(=O)N(Cc2ccncc2)C(c2ccccc2F)/C1=C(\O)c1ccc2c(c1)OCCO2 (configuration not stated),5%,-6,8%,7%,15,13%
COC(=O)c1ccc(NC(=O)CCc2c(C)nc3c(-c4ccccc4)c(C)nn3c2C)cc1,nt,nt,nt,?,nt,-57%
Cc1nc2cc(C(F)(F)F)ccc2n1CCNc1nc(-c2ccc([N+](=O)[O-])c(Cl)c2)cs1,?,?,?,16µM*,5,-34%
COc1cccc2sc3cc(NCc4ccc5c(c4)OCO5)ccc3c(=O)c12,-9%,?,-12%,-4%,0,-4%
Cc1c(C(=O)NCCSCc2ccccc2)cccc1[N+](=O)[O-],0%,-57*,-3%,3%,9,-4%
CCOC(=O)Cc1csc(NC(=O)CC(C)(C)C)n1,-1%,-4,-7%,-7%,0,-22%
CCOC(=O)CNC(=O)N1CCCC(C(=O)c2cccc(Cl)c2)C1 (configuration not stated),9%,-3,4%,-5%,2,-1%
CCC1(c2ccc(Cl)cc2)NC(=O)N(CC(=O)NCc2ccc(F)cc2)C1=O (configuration not stated),-24%,-53*,-10%,-22%,41,-15%
CCO[C@H]1OC(C(=O)N2CCCCCCC2)=C[C@@H](C2CCCCC2)[C@@H]1CCCO,-1%,-23,3%,?,-17,-15%
COc1cc(-c2nc(S(=O)(=O)c3ccc(C)cc3)c(N(C)C)o2)cc(OC)c1OC,-11%,-51*,-15%,-12%,-1,-15%
O=C(N/N=C\c1cn[nH]c1-c1ccc(Cl)cc1)c1cccs1,-15%,?,-12%,10µM*,-19,-87%
Cn1c(=O)c2c(nc(SCc3ccccc3F)n2C)n(C)c1=O,4%,-5,0%,-8%,25,-1%
CC1CCCC(C)N1C(=O)c1ccccc1Nc1ccc(SC(F)F)cc1 (configuration not stated),23µM*,-23,?,?,-2,-48%
SMILES,HT1080-NT tox,IL1B secr inh,HT1080 IDH1KD tx,TGFb SMAD3 inh,Giardia kill,HepG2 viability
COc1ccccc1Cc1c(-c2cccc(Cl)c2)nc2ccc(C)cn12,?,0,?,13µM*,nt,-45%
C/C(=N\NC(=O)COc1cccc(C)c1)c1ccc2ccccc2c1O,21µM*,72,?,5.6µM*,3,-59%
COc1ccc(/C=N/NC(=O)c2cccnc2)cc1CSc1ccccn1,23µM*,60,12µM*,-2%,-2,1%
Cc1ccc(C)c(CNS(=O)(=O)c2c(C)[nH]c(C)c2C(=O)N2CCCC2)c1,4%,-13,1%,6%,-13,13%
CC(C)(C)c1cccc(P(=O)(c2ccccc2)c2ccccc2)c1O,-22%,-71*,-6%,-13%,-8,-5%
Cc1cc(NS(=O)(=O)c2ccc(Nc3nc(-c4ccc(C)c(C)c4)cs3)cc2)no1,-10%,-56*,-16%,?,-2,-6%
COc1ccccc1NC(=O)c1c(N=Cc2c(O)ccc3ccccc23)cnn1C,8.2µM*,61,5.8µM*,-15%,-6,-13%
Cc1ccc2c(CC(=O)Nc3ccc(S(=O)(=O)N4CCCC(C)C4)cc3)coc2c1 (configuration not stated),nt,nt,nt,?,nt,-10%
Cc1c(C(=O)N2c3ccccc3CC2C)oc2ccccc12 (configuration not stated),-19%,68,-30%,-15%,-5,-5%
O=C1C2CC=CCC2C(=O)N1c1ccc(NCCc2ccc(Cl)cc2)c([N+](=O)[O-])c1 (configuration not stated),14%,-15,15%,-23%,-12,-5%
Cc1ccc(CN2CCSc3ccc(C(=O)N4CCN(c5cccc(C)c5C)CC4)cc32)cc1,nt,nt,nt,-15%,nt,4%
CC(=O)Nc1ccc2nc(NC(=O)COc3ccccc3C)sc2c1,-29%,4,-18%,-8%,-28,4%
CCC1CN(C(=O)N2CCC(C(=O)N3CCN(c4cccc(C)c4C)CC3)CC2)c2ccccc2O1 (configuration not stated),nt,nt,nt,?,nt,-77%
CC(=O)c1c(N2CCN(c3cccc(Cl)c3)CC2)nc(=S)n(-c2ccccc2)c1C,-5%,-102*,-29%,6%,3,-5%
CC(C)(C)CC(=O)Nc1nnc(-c2cccs2)s1,22%,-8,13%,-2%,1,-3%
Cc1cc(Sc2nc(N)ncc2[N+](=O)[O-])ncn1,5.8µM*,-109*,6.5µM*,10µM*,-14,-112%
CCc1ccccc1NC(=O)CC1Sc2ccc(C(F)(F)F)cc2NC1=O (configuration not stated),nt,nt,nt,13%,nt,-51%

# Screening data: PubChem, National Center for Advancing Translational Sciences (NCATS)
